Assay results taken from PubChem BioAssay.
For some assays here: Measured potencies and affinities stand elsewhere. Calls of active or inactive are those of the source.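 Rule for the calls, unless noted: active = fluorescence ratio normalized to control raised more than 50% in primary screen plus both repeat runs; inactive = the rest.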

Assays:
[1] = tested on: TRPC4 beta (transient receptor potential cation channel C4), mouse; experiment: activators of mouse TRPC4 channel, confirmation, cell-based, Fluo4 calcium, HEK293 TRPC4beta/mu-opioid, duplicates, 10 µM (AID 2426); settings: Fluo4 calcium fluorescence, at 10 µM; stronger effect = higher value;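 for activation: percent rise of integrated ratio over buffer wells lacking compound which define 0%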
[2] = tested on: transient receptor potential cation channel C4 beta (TRPC4), mouse; experiment: activators of mouse TRPC4 channel, confirmation, cell-based, second round, Fluo4, HEK293 TRPC4beta/mu-opioid, 1 µM (AID 2461;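 active = primary screen active and over 50% activation in each of two duplicate runs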); settings: Fluo4 calcium fluorescence, at 1 µM; stronger effect = higher value
[3] = tested on: TRPC4 (transient receptor potential cation channel C4 beta), mouse; experiment: positive allosteric modulators of mouse TRPC4, confirmation, cell-based, second round, Fluo-4, HEK293 TRPC4beta/mu-opioid, 1 µM (AID 2554;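 active = primary screen hit whose fluorescence ratio, in both repeats, exceeds the weak agonist control mean by 3 SD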); settings: DAMGO EC20, Fluo-4 calcium flux, at 1 µM; stronger effect = higher value
[4] = tested on: TRPC4 beta (transient receptor potential cation channel C4), mouse; experiment: positive allosteric modulators of mouse TRPC4, confirmation, cell-based, Fluo-4, HEK293 TRPC4beta/mu-opioid (AID 2555;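 active = primary screen hit whose calcium fluorescence ratio, in both repeats, exceeds the weak agonist control mean by 3 SD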); settings: DAMGO EC20, Fluo-4 calcium flux, at 10 µM; stronger effect = higher value
[5] = target: Short transient receptor potential channel 4 (Mus musculus) (UniProt Q9QUQ5); experiment: inhibitors of mouse TRPC4 channel, confirmation, cell-based, Fluo4, HEK293 TRPC4beta/mu-opioid (AID 2636;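 active = calcium signal cut by more than 3 SD below the full-agonist control yet still positive, in both repeats and the earlier primary screen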); settings: DAMGO, Fluo4 calcium flux, at 10 µM; stronger effect = higher value
[6] = target: Short transient receptor potential channel 4 (Mus musculus) (UniProt Q9QUQ5); experiment: inhibitors of mouse TRPC4 channel, confirmation, cell-based, second round, Fluo4, HEK293 TRPC4beta/mu-opioid, 1 µM (AID 2637;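 active = calcium signal ratio cut to more than 3 SD under the fully stimulated control mean yet still positive, in both repeats and the primary screen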;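 for inhibition: percent of integrated ratio relative to wells lacking test compound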); settings: Fluo4 calcium flux, DAMGO, at 1 µM; stronger effect = higher value
[7] = target: Short transient receptor potential channel 4 (Mus musculus) (UniProt Q9QUQ5); experiment: TRPC4 positive allosteric modulators, dose response, cell-based, HEK293 TRPC4/mu-opioid, Fluo-4 calcium, EC20 DAMGO (AID 434941;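 active = earlier screen potentiator hit that boosts the TRPC4 ion channel at some dose, with a dose response; inactive = no potentiation, no dose response, or not a prior hit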;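 note: calcium entry triggered by an EC20 dose of DAMGO at the co-expressed mu-opioid receptor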)
[8] = target: Short transient receptor potential channel 4 (Mus musculus) (UniProt Q9QUQ5); experiment: mouse TRPC4 channel inhibitors, dose response, cell-based, HEK293 TRPC4/mu-opioid, Fluo-4 calcium (AID 434942;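 active = primary screen inhibitor hit that blocks the TRPC4 channel at some tested dose, yielding a dose curve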)
[9] = target: Short transient receptor potential channel 6 (Mus musculus) (UniProt Q61143); experiment: inhibition of mouse TRPC6 channel, confirmation, selectivity assay for TRPC4 inhibitor project, cell-based, HEK293, membrane potential dye, duplicate (AID 434948;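 active = active in primary screen and both duplicates, each dropping signal beyond three positive-control SD with fluorescence still positive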); settings: HEK293 TRPC6, membrane potential dye fluorescence, at 10 µM, stimulated with maximal-effect acetylcholine; stronger effect = higher value
[10] = target: Short transient receptor potential channel 6 (Mus musculus) (UniProt Q61143); experiment: activation of mouse TRPC6 channel, confirmation, selectivity assay for TRPC4 activator project, cell-based, HEK293, membrane potential dye, duplicate (AID 434950;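 active = membrane potential signal rise above negative control mean plus 3 SD in both duplicates, also active in the earlier TRPC4 screen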;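 for activation: 0% = buffer only wells and 100% = acetylcholine maximal-effect wells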); settings: HEK293 TRPC6, membrane potential fluorescence, at 10 µM; stronger effect = higher value
[11] = target: Short transient receptor potential channel 6 (Mus musculus) (UniProt Q61143); experiment: TRPC6 potentiation by TRPC4 potentiator hits, confirmation, selectivity assay for TRPC4 potentiator project, HEK293 cells, membrane potential dye, duplicate (AID 434952;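 active = compound raising the membrane signal above positive-control mean plus 3 SD in both repeats, and a primary screen hit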); settings: HEK293 TRPC6, membrane potential dye fluorescence, at 10 µM, maximal acetylcholine added after compound; stronger effect = higher value
[12] = target: Short transient receptor potential channel 4 (Mus musculus) (UniProt Q9QUQ5); experiment: calcium flux activators in TRPC4/5HT1a cells, counter-screen for TRPC4 activator project, cell-based, second counter screen, HEK293 TRPC4/5HT1a, Fluo-4 (AID 434977;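 active = calcium signal rise above buffer-control mean plus 5 SD in both duplicates, and also a hit in the primary screen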;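 for activation: plate controls were assay buffer for no effect and maximal serotonin response for full effect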); settings: Fluo-4 calcium flux, at 10 µM; stronger effect = higher value
[13] = calcium flux inhibitors in TRPC4/5HT1a cells, confirmation, counter-screen for TRPC4 inhibitor project, cell-based, second counter screen, HEK293 TRPC4/5HT1a, Fluo-4 (AID 434978;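 active = primary screen active whose calcium signal fell more than 3 SD beyond the full-serotonin control mean in both duplicate plates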;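 for outcome: serotonin given first at submaximal then at maximal dose after compound preincubation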); settings: Fluo-4 calcium flux, at 10 µM, serotonin added to trigger calcium flux; stronger effect = higher value
[14] = tested on: TRPC4 (mouse), co-expressed with 5HT1a in HEK293; experiment: calcium flux potentiators in TRPC4/5HT1a cells, confirmation, counter-screen for TRPC4 potentiator project, cell-based, second counter screen, HEK293 TRPC4/5HT1a, Fluo-4 (AID 434979;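 active = signal rise over 3 SD above mean of control wells given weak agonist, in both repeats and first screen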); settings: Fluo-4 calcium flux, at 10 µM, serotonin added at its EC20 dose; stronger effect = higher value
[15] = calcium flux activation in mu-opioid HEK293 cells, confirmation, counter-screen for TRPC4 activator project, cell-based, HEK293 mu-opioid receptor line (AID 449723;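 active = hit in primary screen, with calcium signal over 5 SD above buffer well mean in both duplicates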;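 note: counter screen cells carry the mu-opioid receptor alone and lack TRPC4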); settings: Fluo-4 calcium fluorescence, at 10 µM; stronger effect = higher value
[16] = calcium flux enhancement in mu-opioid HEK293 cells, confirmation, counter-screen for TRPC4 allosteric potentiator project, cell-based, HEK293 mu-opioid receptor line (AID 449724;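 active = calcium signal rise more than 3 SD above the low-dose agonist control mean, in both duplicate plates and the primary screen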); settings: Fluo-4 calcium flux, at 10 µM, compound added before EC20 DAMGO stimulus; stronger effect = higher value
[17] = thallium flux activation in parental CHO cells, counter-screen for KCNQ1 potentiator project (AID 493006;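 active = duplicate-averaged activation above buffer control mean plus 5 SD of those controls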;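 for activation: fluorescence ratio of max minus min over baseline after K+ and Tl+ depolarization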); settings: parental CHO-K1 cells, FluxOR thallium flux, at 10 µM; stronger effect = higher value
[18] = target: Potassium voltage-gated channel subfamily KQT member 1 (Homo sapiens) (UniProt P51787); experiment: KCNQ1 potassium channel potentiators, confirmation, FluxOR thallium flux, CHO cells, duplicates (AID 493007;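 active = potentiation averaged over duplicate wells exceeding buffer-only control mean by more than 3 SD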;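 note: 0% = buffer-only wells and 100% = R-L3 activator control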); settings: KCNQ1 cell line, FluxOR thallium flux fluorescence, at 10 µM; stronger effect = higher value, % of reference activator effect, buffer zero
[19] = target: Potassium voltage-gated channel subfamily KQT member 2 (Rattus norvegicus) (UniProt O88943); experiment: rat KCNQ2 channel potentiation, selectivity assay for KCNQ1 potentiator project, KCNQ2-CHO-K1 cells (AID 493009;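 active = mean duplicate potentiation above the buffer control mean plus 5 SD of buffer wells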;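 note: assay conditions were tuned for KCNQ1 rather than KCNQ2 modulators; signal is max minus min fluorescence divided by baseline after thallium stimulus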); settings: FluxOR thallium flux fluorescence, at 10 µM; stronger effect = higher value, scaled: buffer 0, activator control 100
[20] = target: Potassium voltage-gated channel subfamily KQT member 1 (Homo sapiens) (UniProt P51787); experiment: KCNQ1 channel current potentiators, confirmation, orthogonal assay for KCNQ1 potentiator project, IonWorks patch clamp, KCNQ1-CHO cells (AID 493184;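 active = current rise at least 3 SD above the untreated control mean in each of two repeat wells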); settings: automated patch clamp current, at 10 µM; stronger effect = higher value

Potassium voltage-gated channel subfamily KQT member 1 (Homo sapiens), sequence (P51787 whole entry, looked up): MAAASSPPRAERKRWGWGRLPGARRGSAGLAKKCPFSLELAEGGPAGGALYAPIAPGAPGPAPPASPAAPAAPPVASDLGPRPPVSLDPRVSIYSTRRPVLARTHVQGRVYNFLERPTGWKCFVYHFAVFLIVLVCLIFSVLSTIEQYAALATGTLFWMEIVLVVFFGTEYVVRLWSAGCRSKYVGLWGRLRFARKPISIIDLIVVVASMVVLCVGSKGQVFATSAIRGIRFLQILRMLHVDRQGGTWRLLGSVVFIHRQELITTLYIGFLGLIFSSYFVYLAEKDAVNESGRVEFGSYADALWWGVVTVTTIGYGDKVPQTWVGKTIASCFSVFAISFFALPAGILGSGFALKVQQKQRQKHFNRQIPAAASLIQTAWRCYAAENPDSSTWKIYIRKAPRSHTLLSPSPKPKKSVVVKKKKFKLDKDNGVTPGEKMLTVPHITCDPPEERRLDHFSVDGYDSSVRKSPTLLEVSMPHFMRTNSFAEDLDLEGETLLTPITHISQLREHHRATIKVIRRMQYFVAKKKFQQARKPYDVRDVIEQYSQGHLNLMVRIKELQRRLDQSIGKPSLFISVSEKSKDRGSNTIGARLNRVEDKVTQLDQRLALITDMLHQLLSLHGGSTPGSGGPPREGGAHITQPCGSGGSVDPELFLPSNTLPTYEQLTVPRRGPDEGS
Potassium voltage-gated channel subfamily KQT member 2 (Rattus norvegicus), sequence (O88943 whole entry, looked up): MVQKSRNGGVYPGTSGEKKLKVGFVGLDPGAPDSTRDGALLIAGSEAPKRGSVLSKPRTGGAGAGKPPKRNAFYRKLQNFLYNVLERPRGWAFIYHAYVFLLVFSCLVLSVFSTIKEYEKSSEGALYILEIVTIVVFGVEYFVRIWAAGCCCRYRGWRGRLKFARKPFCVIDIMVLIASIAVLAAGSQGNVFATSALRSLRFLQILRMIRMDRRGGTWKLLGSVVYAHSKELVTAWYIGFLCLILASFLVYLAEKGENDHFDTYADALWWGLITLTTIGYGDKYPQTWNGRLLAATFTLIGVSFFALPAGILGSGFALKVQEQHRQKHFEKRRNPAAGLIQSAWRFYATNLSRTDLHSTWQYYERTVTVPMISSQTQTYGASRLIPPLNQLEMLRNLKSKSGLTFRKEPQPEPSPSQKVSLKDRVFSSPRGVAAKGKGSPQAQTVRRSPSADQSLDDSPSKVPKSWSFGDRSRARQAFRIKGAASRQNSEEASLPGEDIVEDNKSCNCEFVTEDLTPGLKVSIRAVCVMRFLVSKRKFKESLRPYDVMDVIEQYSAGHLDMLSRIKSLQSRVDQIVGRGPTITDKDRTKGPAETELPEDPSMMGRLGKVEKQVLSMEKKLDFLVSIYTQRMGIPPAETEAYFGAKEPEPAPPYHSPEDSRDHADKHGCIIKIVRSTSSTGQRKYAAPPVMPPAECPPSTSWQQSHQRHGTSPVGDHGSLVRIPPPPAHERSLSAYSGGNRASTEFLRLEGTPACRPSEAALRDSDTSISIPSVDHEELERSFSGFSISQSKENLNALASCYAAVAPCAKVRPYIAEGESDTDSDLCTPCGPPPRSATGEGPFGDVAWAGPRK
Short transient receptor potential channel 4 (Mus musculus), sequence (Q9QUQ5 whole entry, looked up): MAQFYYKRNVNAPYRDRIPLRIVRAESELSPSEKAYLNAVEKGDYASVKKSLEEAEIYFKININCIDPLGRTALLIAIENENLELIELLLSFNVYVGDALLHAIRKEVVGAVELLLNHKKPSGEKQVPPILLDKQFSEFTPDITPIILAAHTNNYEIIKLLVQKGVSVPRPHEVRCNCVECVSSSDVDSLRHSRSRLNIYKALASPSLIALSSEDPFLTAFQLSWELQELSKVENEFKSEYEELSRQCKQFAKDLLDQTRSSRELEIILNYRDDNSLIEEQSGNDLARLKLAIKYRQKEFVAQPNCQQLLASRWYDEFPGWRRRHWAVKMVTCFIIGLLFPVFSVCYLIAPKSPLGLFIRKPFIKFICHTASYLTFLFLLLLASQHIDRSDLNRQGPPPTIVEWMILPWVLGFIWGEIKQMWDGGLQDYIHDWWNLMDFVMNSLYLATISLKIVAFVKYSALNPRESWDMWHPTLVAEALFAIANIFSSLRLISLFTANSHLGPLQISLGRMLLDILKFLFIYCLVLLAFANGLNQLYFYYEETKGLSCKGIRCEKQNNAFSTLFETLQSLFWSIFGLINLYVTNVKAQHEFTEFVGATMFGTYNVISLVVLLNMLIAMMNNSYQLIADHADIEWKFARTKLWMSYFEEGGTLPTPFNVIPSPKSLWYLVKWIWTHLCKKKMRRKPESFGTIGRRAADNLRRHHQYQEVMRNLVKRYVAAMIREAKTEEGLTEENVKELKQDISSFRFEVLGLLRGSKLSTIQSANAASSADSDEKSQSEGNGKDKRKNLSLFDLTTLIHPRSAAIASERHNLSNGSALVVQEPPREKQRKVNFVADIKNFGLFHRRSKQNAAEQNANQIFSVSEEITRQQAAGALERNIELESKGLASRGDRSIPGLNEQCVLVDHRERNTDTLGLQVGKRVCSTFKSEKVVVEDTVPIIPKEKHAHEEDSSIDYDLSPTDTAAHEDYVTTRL
Short transient receptor potential channel 6 (Mus musculus), sequence (Q61143 whole entry, looked up): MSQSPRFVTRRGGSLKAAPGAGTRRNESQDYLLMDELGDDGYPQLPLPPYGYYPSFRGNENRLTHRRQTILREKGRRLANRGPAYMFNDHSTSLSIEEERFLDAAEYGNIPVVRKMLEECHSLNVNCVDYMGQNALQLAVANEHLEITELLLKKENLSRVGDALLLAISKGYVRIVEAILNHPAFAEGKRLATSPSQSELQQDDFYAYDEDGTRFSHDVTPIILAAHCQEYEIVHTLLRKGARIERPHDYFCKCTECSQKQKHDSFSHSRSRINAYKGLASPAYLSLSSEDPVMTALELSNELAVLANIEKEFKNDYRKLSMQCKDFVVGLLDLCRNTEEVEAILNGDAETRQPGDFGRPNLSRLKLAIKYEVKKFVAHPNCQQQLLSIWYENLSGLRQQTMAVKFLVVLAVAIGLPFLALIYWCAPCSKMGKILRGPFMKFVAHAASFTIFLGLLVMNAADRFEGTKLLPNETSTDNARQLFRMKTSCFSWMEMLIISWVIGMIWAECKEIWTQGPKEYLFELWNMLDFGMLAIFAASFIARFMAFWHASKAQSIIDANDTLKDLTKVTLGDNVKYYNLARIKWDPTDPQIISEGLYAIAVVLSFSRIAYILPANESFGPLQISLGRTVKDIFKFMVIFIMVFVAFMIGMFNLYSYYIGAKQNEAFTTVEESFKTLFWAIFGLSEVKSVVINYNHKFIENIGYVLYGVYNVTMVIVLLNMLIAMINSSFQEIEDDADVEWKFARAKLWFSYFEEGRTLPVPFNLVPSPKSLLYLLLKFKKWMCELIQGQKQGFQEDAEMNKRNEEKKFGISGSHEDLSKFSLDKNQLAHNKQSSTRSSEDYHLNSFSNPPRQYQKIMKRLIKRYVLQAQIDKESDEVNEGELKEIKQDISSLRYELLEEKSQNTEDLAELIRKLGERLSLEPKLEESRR

Cc1ccc(OCC(=O)NNC(=S)NC(=O)C(C)(C)C)c(Br)c1
active: activation [1] 120% | activation [10] 24% | activation [12] 90.9% | activation [15] 19.6% | potentiation [18] 73% | potentiation [19] 158%
inactive: outcome [2] | outcome [3] | outcome [4] | outcome [5] | outcome [6] | outcome [7] | outcome [8] | outcome [9] | outcome [11] | outcome [13] | outcome [14] | outcome [16] | outcome [17] | outcome [20]

CC(Oc1ccc(Cl)cc1)C(=O)NNC(=S)NC(=O)c1ccco1 (centres undefined)
inactive: outcome [2] | outcome [3] | outcome [4] | outcome [5] | outcome [6] | outcome [7] | outcome [8] | outcome [9] | outcome [10] | outcome [11] | outcome [13] | outcome [14] | outcome [16] | outcome [17] | outcome [20]
active: activation [1] 192% | activation [12] 104% | activation [15] 29.1% | potentiation [18] 50% | potentiation [19] 170%

COc1ccc(C(=O)NNC(=S)NC(=O)c2ccccc2)cc1
inactive: outcome [2] | outcome [3] | outcome [4] | outcome [5] | outcome [6] | outcome [7] | outcome [8] | outcome [9] | outcome [11] | outcome [13] | outcome [14] | outcome [16] | outcome [17] | outcome [20]
active: activation [1] 130% | activation [10] 32% | activation [12] 87.5% | activation [15] 32.5% | potentiation [18] 58.5% | potentiation [19] 166%

CCOC(=O)C1=NN(C(=O)c2ccc(C)cc2)C(O)(c2ccc(Cl)cc2)C1 (centres undefined)
inactive: outcome [2] | outcome [3] | outcome [4] | outcome [5] | outcome [6] | outcome [7] | outcome [8] | outcome [9] | outcome [11] | outcome [13] | outcome [14] | outcome [16] | outcome [20]
active: activation [1] 98% | activation [10] 217% | activation [12] 66.4% | activation [15] 37.9% | activation [17] 630% | potentiation [18] 336% | potentiation [19] 655%

CC(C)(C)C(=O)NC(=S)NNC(=O)C(c1ccccc1)c1ccccc1
inactive: outcome [2] | outcome [3] | outcome [4] | outcome [5] | outcome [6] | outcome [7] | outcome [8] | outcome [9] | outcome [11] | outcome [13] | outcome [14] | outcome [16] | outcome [17] | outcome [19] | outcome [20]
active: activation [1] 286% | activation [10] 46% | activation [12] 158% | activation [15] 119% | potentiation [18] 22%

CCOC(=O)C1(CC2CC2)CCN(Cc2ccc(O)c(Cl)c2)CC1
inactive: outcome [1] | outcome [2] | outcome [3] | outcome [4] | outcome [7] | outcome [9] | outcome [11] | outcome [12] | outcome [13] | outcome [14] | outcome [15] | outcome [16]
active: inhibition [5] 97% | inhibition [6] 63% | activation [10] 82%

Cc1ccc(C(=O)NNC(=S)NC(=O)c2ccccc2)cc1
active: activation [1] 239% | activation [10] 27% | activation [12] 133% | activation [15] 77.1% | activation [17] 188% | potentiation [18] 156% | potentiation [19] 300%
inactive: outcome [2] | outcome [3] | outcome [4] | outcome [5] | outcome [6] | outcome [7] | outcome [8] | outcome [9] | outcome [11] | outcome [13] | outcome [14] | outcome [16] | outcome [20]

COc1cccc(CC2(CO)CCCN(Cc3ccccc3-c3ccco3)C2)c1 (centres undefined)
active: inhibition [6] 42% | activation [10] 47%
inactive: outcome [1] | outcome [2] | outcome [3] | outcome [4] | outcome [5] | outcome [7] | outcome [9] | outcome [11] | outcome [12] | outcome [13] | outcome [14] | outcome [15] | outcome [16]

CN(C)C1(CNC(=O)CC(NC(=O)c2ccccc2Cl)c2ccccc2)CCCCC1 (centres undefined)
active: inhibition [5] 88% | inhibition [6] 78% | activation [10] 44.5%
inactive: outcome [1] | outcome [2] | outcome [3] | outcome [4] | outcome [7] | outcome [9] | outcome [11] | outcome [12] | outcome [13] | outcome [14] | outcome [15] | outcome [16]

O=C(Nc1nnc(-c2cccs2)o1)c1cccc(C(F)(F)F)c1
active: activation [1] 151% | activation [12] 57.6% | activation [15] 29.9% | activation [17] 208% | potentiation [18] 50%
inactive: outcome [2] | outcome [3] | outcome [4] | outcome [5] | outcome [6] | outcome [7] | outcome [8] | outcome [9] | outcome [10] | outcome [11] | outcome [13] | outcome [14] | outcome [16] | outcome [20]

OC(CNC1CCCc2ccccc21)COc1c(Cl)cccc1Cl (centres undefined)
active: activation [1] 86% | inhibition [6] 52% | activation [10] 101% | activation [12] 9.49% | inhibition [13] 35.9% | activation [15] 14.8%
inactive: outcome [2] | outcome [3] | outcome [4] | outcome [5] | outcome [7] | outcome [9] | outcome [11] | outcome [14] | outcome [16]

Cc1ccccc1C(=O)NNC(=S)NC(=O)c1ccc(Cl)cc1Cl
inactive: outcome [2] | outcome [3] | outcome [4] | outcome [5] | outcome [6] | outcome [7] | outcome [8] | outcome [9] | outcome [11] | outcome [13] | outcome [14] | outcome [16] | outcome [17] | outcome [20]
active: activation [1] 293% | activation [10] 35% | activation [12] 182% | activation [15] 84.2% | potentiation [18] 117% | potentiation [19] 222%

Cc1cccc(C(=O)NC(=S)NNC(=O)c2ccccc2Cl)c1
active: activation [1] 201% | activation [10] 34% | activation [12] 138% | activation [15] 85.8% | potentiation [18] 50.5% | potentiation [19] 158%
inactive: outcome [2] | outcome [3] | outcome [4] | outcome [5] | outcome [6] | outcome [7] | outcome [8] | outcome [9] | outcome [11] | outcome [13] | outcome [14] | outcome [16] | outcome [17] | outcome [20]
